SMILES strings stand for the structures. “And” between values parts separate entries of the source, which are not always exact repeats. Equal entries are not always repeated. Hit rate of the full screen: of about 100,000 compounds, about 250 (0.25%) were called active. About 7% were inconclusive and are not listed. Calls come from the whole dose curve; as a rule, active = well fitted inhibition curve with a large enough effect; inconclusive = small, poorly fitted or top-dose-only effect; inactive = flat fitted curve, though single readings scatter. Shown is part of a subset that was picked to be rich in actives. Where a call stands in place of a potency, no number is given. The source holds several records for some structures; these can differ, active in one and inactive in another.
Potency is the fitted concentration of half-maximal effect.

Alanine aminotransferase 2 (Homo sapiens), sequence (Q8TD30 whole entry, looked up): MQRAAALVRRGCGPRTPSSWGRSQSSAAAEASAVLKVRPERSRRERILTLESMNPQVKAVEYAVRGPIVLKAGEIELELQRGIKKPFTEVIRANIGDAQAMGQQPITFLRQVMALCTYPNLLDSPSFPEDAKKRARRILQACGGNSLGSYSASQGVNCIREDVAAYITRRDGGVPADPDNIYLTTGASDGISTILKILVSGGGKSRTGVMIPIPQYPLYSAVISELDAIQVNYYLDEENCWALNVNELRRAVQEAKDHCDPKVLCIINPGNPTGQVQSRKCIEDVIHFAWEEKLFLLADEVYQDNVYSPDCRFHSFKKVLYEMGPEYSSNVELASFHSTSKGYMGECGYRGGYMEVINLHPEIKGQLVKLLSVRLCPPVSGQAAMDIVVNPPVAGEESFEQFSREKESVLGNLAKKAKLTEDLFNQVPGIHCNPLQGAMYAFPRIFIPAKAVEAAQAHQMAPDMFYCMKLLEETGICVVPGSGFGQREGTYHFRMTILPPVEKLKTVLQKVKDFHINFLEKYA

In this assay the target is Alanine aminotransferase 2 (Homo sapiens) (UniProt Q8TD30). The assay can be described thus: Primary qHTS assay for inhibitors of Glutamate pyruvate transaminase 2 (GPT2). Note: nearly all actives have a fitted effect of over 60% in size. The following applies: Recombinant GPT2, coupled pyruvate oxidase/HRP Amplex Red fluorescence; series mostly up to 57.7 µM. As for the experimental part:
Assay Provider: Zhenghe John Wang Ph.D.
Case Western Reserve University, Cleveland OH
Glutamate pyruvate transaminase 2 (GPT2) catalyzes the reversible transamination of glutamate and pyruvate to provide a-ketoglutarate and alanine. We have optimized an assay for GPT2 enzymatic activity that couples pyruvate formation to detection of fluorescence using an established pyruvate oxidase/horseradish peroxidase / Amplex Red system.
Screening conditions were 250uM a-KG, 2mM L-alanine, and 10ng/uL GPT2 in […] of solution; 10uL of Amplex reaction mix (outlined below) were added so that final concentrations of Amplex reagents in 50uL were 0.2mM ThPP, 0.2U/mL PO and HRP, and 50uM Amplex.
NOTE: The volume of GPT2 in the system depends on the activity of it. The activity is different every batch. You need to test the activity before the assay. For full plate assay with automation, plate 20uL of GPT2 buffer to pin into, then add 10uL of GPT2 dilution followed immediately by 10uL of substrate dilution. 2 Columns of the plate were devoted to GPT2 buffer ([…] PH7.5, 0.0001% Tween) + 50uM AOA (known GPT2 inhibitor) to serve as a positive control. Complete the assay as normal. Amplex-red buffer: […] PH7.5, 1 mM EDTA, 1 mM MgCl2.
1. Combine a-KG and L-alanine at desired concentrations and incubate for at least 10 minutes at 37C. Stocks of L-alanine and a-KG are diluted in distilled water. However, the stocks were diluted in GPT2 buffer for the assay.
2. Prepare GPT2 dilution at the desired concentration in GPT2 buffer.
3. Plate 40uL of GPT2 dilution with 40uL of substrate dilution and let incubate for 30 minutes at room temperature.
4. Add 20uL of Amplex reaction mix prepared as follows: 1.5uL 200U/mL Horseradish Peroxidase, 200mM Thiamine Pyrophosphate, 200U/mL Pyruvate Oxidase; 7.5uL 10mM Amplex Red; 288uL Amplex Buffer.
5. Incubate for 30 minutes at room temperature in the dark, then image using AM_Amplex_Fluorescence on plate reader nearest the window.
Background: qHTS replaces the single test concentration by a dilution series.
`COc1ccccc1Nc1ncc2c(n1)CN(C(=O)COc1ccccc1)CCN2`: the Potency result is “inactive”.

With `O=C(c1ccccc1Cl)N1CCC2(CC1)NC(=O)N(c1cccc(Cl)c1)N2`, the Potency result is “inactive”. Consider `O=C(c1cccc(Cl)c1)N1CCC(C(=O)N2CCC(N3CCOCC3=O)CC2)CC1`, for which the Potency result was “inactive”. Same read-out and setting: with `CN(C)C(=O)NC1CCN(c2nc3ncccc3o2)CC1` the entry was “inactive”.

For the compound `C=CCNC(=O)C1N(C(C)C)C(=O)C12CCCC2` (configuration not stated), the Potency result is “inactive”. The same measure, in the same setting: with `Cc1nn(C(=O)CCC(=O)N2CCC(CCOc3ccccc3)C2)c2ccccc12` (configuration not stated) the entry was “inactive”; with `COc1cccc(-c2cccc(C(=O)N3CCN(C(=O)Cc4ccc(F)cc4)CC3)c2)c1`, “inactive”. Turning to `CC(=O)N[C@@H]1C=C(C(=O)N[C@H](CC(C)C)C(N)=O)C[C@@H](O)[C@@H]1O`, the Potency result was “inactive”. Same read-out and setting: with `COc1cccc(-c2ccc(C(=O)N3CCC(NC(=O)Cc4ccc(F)cc4)CC3)cc2)c1` the entry was “inactive”. Still for that read-out and setting: with `CC1=C(C(=O)OC(C)(C)C)C(c2ccccc2F)N2C(CC(=O)N3CCCC3)=CSC2=N1` (configuration not stated) the entry was “inactive”. Turning to `Fc1cccc(C2CCCCCN2Cc2cn(-c3ccccc3)nn2)c1` (configuration not stated), the activity change, negative = inhibition was -3.5% [at 11.5 µM] (inactive). Regarding `Cc1cc(Nc2cc(N3CCN(C)CC3)nc(Sc3ccc(NC(=O)C4CC4)cc3)n2)n[nH]1`, the Potency result was “inactive and 27.3 µM (active)”. On the same count and under the same terms, with `CN(Cc1ccsc1)Cc1nc(C(c2ccccc2)c2ccccc2)no1` the entry was “inactive”; with `CCC1=C(C(=O)OC)C(c2cccc(OC)c2)N2C(CC(=O)N3CCOCC3)=CSC2=N1` (configuration not stated), “inactive”; with `O=C1NCCOCCN(S(=O)(=O)c2cccs2)[C@@H]2CCCC[C@H]12`, “inactive”. As to `NC(=O)c1cccnc1N1CCN(CC2(O)CNCCOC2)CC1` (configuration not stated), the Potency entry was “inactive”.

Consider `CCOC(=O)C1CCN(C(=O)c2nc3sccn3c2-c2ccc(OC)cc2)CC1`, for which the Potency result is “inactive”. On the same count and under the same terms, with `Cc1nc(C)c(C(=O)N2CCc3nnc([C@@H]4C[C@@H](O)CN4C(C)C)n3CC2)s1` the entry was “inactive”; with `O=C(NCCn1ccc2ccc(Cl)cc21)C1CC(=O)N(c2n[nH]c3ccccc23)C1` (configuration not stated), “inactive”. On the same count and under the same terms, with `CNC(=O)c1ccccc1Nc1nc(Nc2ccc(N3CCOCC3)cc2OC)ncc1Cl` the figure was 10.9 µM (active) and 7.08 µM (active); with `O=S(=O)(Cc1ccccc1)N1CC(c2nc(-c3ccncc3)no2)C1`, “inactive”; with `c1ccc2c(CN3CCC[C@H]3c3nc(-c4ccnc(N5CCOCC5)c4)no3)c[nH]c2c1`, “inactive”. Same read-out and setting: with `CC(C)c1ccc(CN2CCC3(CC2)COCCN3C(=O)c2ccc3[nH]ncc3c2)cc1` the entry was “inactive”; with `CCC1=C(C(=O)OC)C(c2ccccc2)N2C(CC(=O)N3CCCC3)=CSC2=N1` (configuration not stated), “inactive”; with `CCCNC(=O)N1CCCCC1c1nc(CCOc2ccc(F)cc2)no1` (configuration not stated), “inactive”.

For `COCCN1C[C@H]2CN(C(=O)c3ccc(C(F)(F)F)cc3)CCN2C1=O`, the Potency entry was “inactive”. Same read-out and setting: with `CCc1cccc2c(C(CC(=O)NCC(C)C)c3ccccc3OC)c[nH]c12` (configuration not stated) the entry was “inactive”. The same measure, in the same setting: with `CCC(C)(C)C(=O)N1CC(c2nnc(-c3ccncc3)o2)C2(CCOCC2)C1` (configuration not stated) the entry was “inactive”; with `CCOC(=O)c1ccc(NC(=O)Cn2c(N3CCOCC3)nc(CC)cc2=O)cc1`, “inactive”; with `CC(C)C(=O)NC1CCCc2c1[nH]c1c(Cl)cccc21` (configuration not stated), “inactive”.

For the compound `CCOc1ccc(CCCC(=O)N2CC[C@@](C)(O)[C@@H](O)C2)cc1C`, the Potency result was “inactive”. On the same count and under the same terms, with `COCCn1nc2n(c1=O)CCN(C(=O)c1ccco1)CC2` the entry was “inactive”; with `COc1ccccc1Cn1c(=O)c(C(=O)NCc2ccc(F)cc2)nc2cccnc21`, “inactive”; with `O=S(=O)(c1ccc(F)cc1)N1CCCC(Cc2noc(-c3ccccc3)n2)C1` (configuration not stated), “inactive”. Same read-out and setting: with `CCCNC(=O)N1CCn2nnc(CCC(=O)N3CCOCC3)c2C1` the entry was “inactive”.

Regarding `Cc1ccc(C(=O)N2CC(n3c(C)cnc3-c3ccccc3)C2)cn1`, the Potency result was “inactive”. Still for that read-out and setting: with `CCC(C)Oc1ccccc1CN1CCC(CO)(CN2CCCC2)CC1` (configuration not stated) the entry was “inactive”; with `COc1ccccc1OC(C)(C)C(=O)N1CC(C)(C)[C@@](C)(O)C1`, “inactive”; with `Cc1noc(C)c1CCCNC(=O)c1ccc(N(C)C2CCOC2)nc1` (configuration not stated), “inactive”. On the same count and under the same terms, with `COCCN1CC(CO)C2(CCN(Cc3cnn(C(C)C)c3)CC2)C1` (configuration not stated) the entry was “inactive”. Take `O=C(c1ccc2c(c1)CCCO2)N1CCCn2nc(C(O)C3CCC3)cc2C1` (configuration not stated): the Potency result is “inactive”. As to `COc1ccc(-c2nnc(C[C@@H]3C[C@@H](C(C)C)[C@H](CN4CCC(C(N)=O)CC4)C=C3C)o2)cc1`, the Potency entry was “inactive”. On the same count and under the same terms, with `COc1cccc(CN(C)C2CCc3nn(C)c(=O)n3CC2)n1` (configuration not stated) the entry was “inactive”. The same measure, in the same setting: with `CN1CCOC[C@H]2CCN(C(=O)c3ccsc3)C[C@H]21` the entry was “inactive”; with `CC(=O)/C(C)=N/O`, 20 µM (active).

`OCC1(CN2CCCC2)CCN(Cc2ccc(OC(F)(F)F)cc2)CC1`: the Potency entry is “inactive”. Still for that read-out and setting: with `COc1ccc(CC(=O)NC2CCN(Cc3ccc(-c4ccccc4OC)cc3)C2)cc1` (configuration not stated) the entry was “inactive”. Same read-out and setting: with `CC(=O)c1ccc(NC(=O)O[C@@H]2CO[C@H]3[C@@H]2OC[C@@H]3Nc2nccc(-c3ccco3)n2)cc1` the entry was “inactive”; with `Cc1nc(C)c(C)c(N2CCCC(c3nccn3Cc3ccccc3)C2)n1` (configuration not stated), “inactive”; with `O=C(c1cnccn1)N1CCC(N2C(=O)C(OCC3CC3)C23CCOCC3)CC1` (configuration not stated), “inactive”. Still for that read-out and setting: with `COc1ccc(C(=O)N2CCCC(CO)CCNC(=O)CC2)c(OC)n1` (configuration not stated) the entry was “inactive”; with `Cc1ccc(C)c(CN2C(=O)NC3(CCCN(C(=O)c4ccc(C)c(F)c4)C3)C2=O)c1` (configuration not stated), “inactive”; with `COCCC1(CO)CCCN(C(=O)c2ccc(S(N)(=O)=O)cc2)C1` (configuration not stated), “inactive”.

In the case of `CC(=O)N[C@H]1CN(c2cncc(C(=O)N3CCCC3)n2)C[C@@H]1C1CC1`, the Potency result was “inactive”. Still for that read-out and setting: with `O=C1CC(c2noc(-c3cc(Cl)ccc3F)n2)CN1c1ccc(F)cc1` (configuration not stated) the entry was “inactive”; with `O=C1[C@H]2CN(Cc3ccc(Cl)c(F)c3)C[C@H]2C(=O)N1CCc1ccccc1`, “inactive”.

Consider `CCC(=O)N1CCCC(Cc2ncc(C)n2C(C)C)C1` (configuration not stated), for which the Potency entry was “inactive”. In the case of `O=C(Cn1nc2c(cc1=O)CCCC2)NCCn1ccc2ccc(Cl)cc21`, the Potency entry is “inactive”. As to `COc1cccc(N2C(=O)NC(=NC3CCCCC3)C23CCN(CC2CCCCC2)CC3)c1`, the Potency entry is “inactive”. The same measure, in the same setting: with `CN1CCN(C(=O)c2ccc(-c3nnc4ccc(NC(=O)C5CCC5)cn34)cc2)CC1` the entry was “inactive”; with `COc1cccc(CN2C(=O)OC3(CCN(C(=O)c4scnc4C)CC3)C2(C)c2cccnc2)c1` (configuration not stated), “inactive”.

For `O=C(NCc1cccnc1)[C@@H]1C[C@@H](O)CN1C1CCN(C(=O)C2(c3ccccc3)CC2)CC1`, the Potency result was “inactive”.

These data come from PubChem BioAssay AID1671188 (National Center for Advancing Translational Sciences (NCATS), 2021).
